Our source for the Potency and activity change, negative = inhibition values is PubChem BioAssay (NCATS).

Records with an inconclusive call do not appear. A call without a number means that no potency is given here. Unmarked numbers belong to inactive results. Active and inactive are the calls of the source. Calls come from the whole dose curve; as a rule, active = well fitted inhibition curve with a large enough effect in the repeat runs; inconclusive = weak or mixed curves; inactive = no such curve, though single readings can be large or run the other way.
Potency is the fitted concentration of half-maximal effect.

Cytochrome P450 2C9 (Homo sapiens), sequence (P11712 whole entry, looked up): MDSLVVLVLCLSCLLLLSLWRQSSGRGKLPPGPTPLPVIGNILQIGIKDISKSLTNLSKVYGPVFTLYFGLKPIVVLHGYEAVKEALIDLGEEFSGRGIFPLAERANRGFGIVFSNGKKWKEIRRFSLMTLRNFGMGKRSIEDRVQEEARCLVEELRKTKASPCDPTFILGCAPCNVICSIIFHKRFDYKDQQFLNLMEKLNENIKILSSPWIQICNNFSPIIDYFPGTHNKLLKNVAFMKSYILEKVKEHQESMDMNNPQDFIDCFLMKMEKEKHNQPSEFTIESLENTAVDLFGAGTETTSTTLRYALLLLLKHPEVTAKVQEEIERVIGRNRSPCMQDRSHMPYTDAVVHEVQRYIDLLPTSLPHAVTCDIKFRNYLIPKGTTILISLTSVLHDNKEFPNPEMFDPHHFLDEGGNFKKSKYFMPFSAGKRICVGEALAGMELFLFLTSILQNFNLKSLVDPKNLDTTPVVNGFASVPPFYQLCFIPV

In this assay the target is Cytochrome P450 2C9 (Homo sapiens) (UniProt P11712). Briefly: Cytochrome P450 family 2 subfamily C member 9 (CYP2C9) small molecule antagonists: luciferase biochemical (cell-free) qHTS assay (AID 1645842). Note: nearly all actives have a fitted effect of over 55% in size. To be noted: P450-Glo CYP2C9 enzyme assay, luciferin luminescence; series mostly up to 57.4 µM. An outline of the steps:
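Luminescence, after 20 min with luciferin detection reagent, reflected CYP2C9 turnover during a 1 h NADPH-driven reaction at 37C. Enzyme-substrate mix contained 0.4% bovine serum albumin and was preincubated with compound 10 min at room temperature.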
(In general: qHTS replaces the single test concentration by a dilution series.)
Regarding `OC[C@H]1O[C@H](O[C@]2(CCl)O[C@H](CCl)[C@@H](O)[C@@H]2O)[C@H](O)[C@@H](O)[C@H]1Cl`, the Potency entry was “inactive”.
The same measure, in the same setting: with `NC(CO)(CO)CO` the entry was “inactive”; with `CN1CCN(C(c2ccccc2)c2ccccc2)CC1`, “inactive”.
On the same count and under the same terms, next, `OCc1ccccc1O`: “inactive”.
As for `O=C(OCC(O)CO)c1ccccc1Nc1ccnc2cc(Cl)ccc12` (stereo unspecified), the Potency is 5.49 µM (active).
Same read-out and setting: next, `N[C@@H](CCC(=O)N[C@@H](CS)C(=O)NCC(=O)O)C(=O)O`: “inactive”; `OC[C@H]1O[C@@H](n2cnc3c(=S)nc[nH]c32)[C@H](O)[C@@H]1O`: 11 µM (active).
On the same count and under the same terms, next, `CCCCCCC[N+](CC)(CC)CCCCc1ccc(Cl)cc1`: “inactive”.
On the same count and under the same terms, with `CCN(CC)CCNC(=O)COc1ccc(Cl)cc1` the entry was “inactive”.
Consider `Oc1cc(O)c2c(c1)O[C@H](c1ccc(O)c(O)c1)[C@H](O)C2`, for which the Potency entry is “inactive”.
Same read-out and setting: next, `Cc1ccnc(NS(=O)(=O)c2ccc(N)cc2)n1`: “inactive”.
Still for that read-out and setting: next, `CCCCCCCCCCCCCCNCCO`: “inactive”; `CC[N+](CC)(CCNC(=O)C(=O)NCC[N+](CC)(CC)Cc1ccccc1Cl)Cc1ccccc1Cl`: “inactive”; `Cc1nc2n(c(=O)c1CCN1CCC(c3noc4cc(F)ccc34)CC1)CCC[C@H]2O`: “inactive”.
In the case of `C[C@H](CCC(=O)O)[C@H]1CC[C@H]2[C@@H]3C(=O)C[C@@H]4CC(=O)CC[C@]4(C)[C@H]3CC(=O)[C@]12C`, the Potency result is “inactive”.
On to `CC(C)=CCC1C(=O)N(c2ccccc2)N(c2ccccc2)C1=O`, for which the Potency result is “inactive”.
Still for that read-out and setting: with `COc1c(C)c2c(c(O)c1C/C=C(\C)CCC(=O)O)C(=O)OC2` the entry was “inactive”; with `Cc1ccc(C(=O)C(C)CN2CCCCC2)cc1` (stereo unspecified), “inactive”; with `CCCN1CCCC[C@H]1C(=O)Nc1c(C)cccc1C`, “inactive”.
Same read-out and setting: with `CC(=O)CC(c1ccc([N+](=O)[O-])cc1)c1c(O)c2ccccc2oc1=O` (stereo unspecified) the figure was 2.19 µM (active); with `Cc1ncc(CSSCc2cnc(C)c(O)c2CO)c(CO)c1O`, 6.17 µM (active); with `CCCCS(=O)(=O)N[C@@H](Cc1ccc(OCCCCC2CCNCC2)cc1)C(=O)O`, “inactive”.
On to `CCn1cc(C(=O)O)c(=O)c2cnc(N3CCCC3)nc21`, for which the activity change, negative = inhibition is -2.8% [at 11.5 µM].
As for `Oc1c(I)cc(I)c2cccnc12`, the Potency entry is “inactive”.
Still for that read-out and setting: with `CN(C)CCOc1ccccc1Cc1ccccc1` the entry was “inactive”.
Same read-out and setting: next, `Cc1cc2c(cc1CC(=O)c1sccc1S(=O)(=O)Nc1onc(C)c1Cl)OCO2`: 3.09 µM (active).
Still for that read-out and setting: next, `CC(=O)N(O)CCCCCNC(=O)CCC(=O)N(O)CCCCCNC(=O)CCC(=O)N(O)CCCCCN`: “inactive”; `CC(=O)Nc1c(I)cc(I)c(C(=O)O)c1I`: “inactive”; `COc1ccc(C2C(=O)c3ccccc3C2=O)cc1`: “inactive”.
Take `O=C1c2ccccc2C(=O)C1c1ccccc1`: the Potency entry is “inactive”.
Still for that read-out and setting: next, `CC(=O)Oc1ccc(C(=C2CCCCC2)c2ccc(OC(C)=O)cc2)cc1`: 9.77 µM (active); `O=c1[nH]c(=O)n([C@H]2CCCO2)cc1F`: “inactive”.
The same measure, in the same setting: with `O=c1[nH]c(=O)n([C@H]2C[C@H](O)[C@@H](CO)O2)cc1C(F)(F)F` the entry was “inactive”; with `NCCc1ccn[nH]1`, “inactive”; with `COc1ccc(CCN2CCC(Nc3nc4ccccc4n3Cc3ccc(F)cc3)CC2)cc1`, “inactive”.
Same read-out and setting: with `COc1cc(C(=S)N2CCOCC2)cc(OC)c1OC` the entry was “inactive”.
